Shown are actives, neighbours in structure and some others; about 1.2% of the full set was active somewhere.
Smad3 inh – Smad3 (human) transcription factor binding inhibition | inhibition, % at 25 µM | AID 630 | P84022 | TR-FRET Smad3/Dy647-FoxH1 peptide binding, europium anti-His | hit rate 0.29% among 88,000;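 active means compounds that reduce the energy-transfer binding signal between the protein and its labelled peptide by more than half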;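 further: 0% = Smad3 plus labelled peptide maximal FRET and 100% = peptide-only background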
Target sequence (P84022 whole entry, looked up): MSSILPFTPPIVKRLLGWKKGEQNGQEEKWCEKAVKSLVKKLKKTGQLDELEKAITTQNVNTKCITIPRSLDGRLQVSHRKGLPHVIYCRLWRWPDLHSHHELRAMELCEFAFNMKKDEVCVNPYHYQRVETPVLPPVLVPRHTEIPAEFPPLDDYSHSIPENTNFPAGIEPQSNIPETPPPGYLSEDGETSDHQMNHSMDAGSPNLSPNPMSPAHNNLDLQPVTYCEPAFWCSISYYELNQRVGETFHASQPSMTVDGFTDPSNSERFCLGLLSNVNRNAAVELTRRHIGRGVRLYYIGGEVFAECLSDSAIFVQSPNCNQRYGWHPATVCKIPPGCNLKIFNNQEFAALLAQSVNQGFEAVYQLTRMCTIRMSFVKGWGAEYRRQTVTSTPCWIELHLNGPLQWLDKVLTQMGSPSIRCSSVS
NFkB transloc inh – blocks IL-1B driven NFkB nuclear translocation in HUVEC cells; HUVEC IL-1B NFkB p65 nuclear translocation imaging; inhibition, % at 2 µM; hit rate 0.43% among 94,000; AID 796;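 active means inhibition above about 30% together with a positive call from visual inspection of the well image, limit read from the data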;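 further: nuclear over cytoplasmic p65 intensity ratio measured by imaging; 0% = IL-1B stimulated DMSO wells and 100% = unstimulated DMSO wells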
IL1B cytotox – HUVEC cytotoxicity counter-screen, IL-1B stimulated | HUVEC cell count loss, Hoechst imaging | AID 845 | hit rate 0.41% among 94,000 | cell count reduction, % at 2 µM;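 active means cell count reduction more than 3 SD above the screen-wide mean, cut at about 70% in these data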;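 further: normalized per plate to untreated control cells as the no-loss baseline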
IL1B NFkB pot – enhances IL-1B driven NFkB nuclear translocation; hit rate 0.3% among 94,000; HUVEC IL-1B NFkB p65 nuclear translocation imaging; activation, % at 2 µM;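 active means activation above 40%, about the mean plus 3 SD, also judged a hit on visual image review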;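 further: percent activation is computed from the nuclear over cytoplasmic p65 intensity ratio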
* hit, by the source's call; ? = inconclusive; . = no result shown; [ ] = dose if it differs, or a comment.

SMILES	Smad3 inh	NFkB transloc inh	IL1B cytotox	IL1B NFkB pot
O[C@@H](C1=C/C(=C\c2ccncc2)c2ccccc21)c1ccncc1	76*	.	.	.
CCN(CC)c1ccc2cc(-c3nc4ccccc4n3C)c(=O)oc2c1	-16	34*	59	-34
O=[N+]([O-])CC(=Nc1ccc(Cl)cc1)N/N=C\c1oc(O)c2ccccc12	6	-2	9	2
O=[N+]([O-])c1nccn1C[C@H](O)CN1CCCCC1	0	.	.	.
C/C(N[O-])=C(\C)[N+]([O-])=[Co].C/C(N[O-])=C(\C)[N+]([O-])=[Co].CC(=N\[O-])/C(C)=N/[O-].CC(=N\[O-])/C(C)=N/[O-].[CH3-].[CH3-]	10	.	.	.
O=C(O)[C@H]1CCCN1Cc1ccc2c(c1)OCO2	-5	.	.	.
COc1cc(S(=O)(=O)N2CCCCC2)ccc1NC(=O)c1ccccc1Cl	-3	47*	-36	-47
O=C(C[n+]1ccc2ccccc2c1)c1ccc2ccc3ccccc3c2c1	81*	.	.	.
OC1C[C@H]2CC[C@@H](C1)N2CCCN1c2ccccc2Sc2ccc(Cl)cc21 (stereo partly drawn)	-9	.	.	.
CC1(C)CC(=O)C=C(Nc2ccc(S(N)(=O)=O)cc2)C1	0	34*	8	-34
CCN(CC)C(=O)CSc1nnc(-c2ccccc2)n1-c1ccccc1	1	38*	-42	-38
CC(C)N(CC(=O)O)CC(=O)O	1	.	.	.
CC(C)C(=O)Nc1nnc(CSCc2ccccc2F)s1	8	54*	-6	-54
COc1ccccc1N1CCN(C(CNC(=O)c2ccco2)c2cccnc2)CC1 (stereo not drawn)	.	-5	-48	5
O=C(NC(=S)Nc1cc([N+](=O)[O-])ccc1Cl)c1ccccc1	6	.	.	.
CC(=O)Oc1cccc(/C=c2\sc3nc(-c4ccco4)nn3c2=O)c1	6	-9	-8	9
CCCC[n+]1ccn(-c2nc3ccccc3nc2[N-]S(=O)(=O)c2ccc(C)cc2)c1	14	-12	0	12
Cn1cnc([N+](=O)[O-])c1[Se]c1nc(N)nc2c1ncn2[C@H]1O[C@@H](CO)[C@H](O)[C@H]1O	75*	.	.	.
O=[N+]([O-])c1ccccc1N=Nc1c(O)[nH]c2ccc(S(=O)(=O)O)cc12	63*	.	.	.
COc1ccc(OC)c(CNCCNC(=O)c2ccco2)c1	.	2	-11	-2
Clc1ccc(OCc2nc(-c3ccccn3)no2)c(Br)c1	12	36*	-14	-36
O=C(O)c1ccc(NS(=O)(=O)Cc2ccccc2)cc1	-2	.	.	.
Cc1ccc(C)n1-c1ccc(N2CCOCC2)cc1	-4	3	-5	-3
CC1=C/C(=N\O)[C@H]([C@@H]2C=C(C)CC(C)(C)[C@H]2O)C(C)(C)C1	-7	.	.	.
O=C(Nc1ccc2c(c1)OCO2)c1c(F)cccc1F	-1	-23	6	23
SMILES	Smad3 inh	NFkB transloc inh	IL1B cytotox	IL1B NFkB pot
Cc1ccc(N2CC(C(N)=O)CC2=O)cc1 (stereo not drawn)	51*	-13	-19	13
Cc1cc(N2CC(C(=O)NCc3cccs3)CC2=O)ccc1C(C)C (stereo not drawn)	3	46*	-79	-46
O=C(CCN(CCO)Cc1ccccc1)Nc1ccc(Br)cc1	-1	4	14	-4
CC1CCN(c2c(NCc3ccc(C(=O)NCC4COc5ccccc5O4)cc3)c(=O)c2=O)CC1 (stereo not drawn)	8	12	8	-12
N=c1sccn1CC(=O)Nc1ccc(S(=O)(=O)N2CCOCC2)cc1	-2	-5	-45	5
NC(=O)[C@H]1CCCN1Cc1ccc2c(c1)OCO2	6	.	.	.
COC(=O)c1ccc(CSc2ncnc3c2oc2ccccc23)o1	62*[fluorescence artefact?]	?	18	-32
CCCNC(=S)Nc1ccc(Oc2ccccc2)cc1	.	1	18	-1
COc1ccc2c(Cc3c4ccccc4cc4ccccc34)cncc2c1O	22	.	.	.
CCOC(=O)c1cc2c(=O)n3ccccc3nc2n(CCOC)c1=NC(=O)c1ccncc1	-1	-6	10	6
N#CCCSC(=S)[C@@H]1CCCC1=N	1	.	.	.
O=C1C=C(NCc2ccco2)CC(c2ccc(Cl)cc2)C1 (stereo not drawn)	3	12	86*	-12
O/N=C1/CCCSc2ccccc21	.	-48	6	48*
C[C@H]1C[C@@H]2[C@@H]3CCC4=CC(=O)C=C[C@@]4(C)[C@@]3(F)[C@H](O)C[C@@]2(C)[C@]1(O)C(=O)COP(=O)(O)O	8	.	.	.
CC(C)c1nnc(NC(=O)CCC(=O)NCC2CCCO2)s1 (stereo not drawn)	-1	4	-17	-4
CCn1nc(NC(=O)c2ccccn2)c2cc3cccc(C)c3nc21	-3	-51	-14	51*
Cc1ccc(-c2cc(-c3nnc(SCC(=O)NCC(C)C)n3N)c3ccccc3n2)cc1	.	-43	-2	43*
CCc1nnc(NC(=O)CSc2nnc(-c3cc4ccccc4cc3O)n2CC)s1	9	.	.	.
O=C(Nc1ccc2c(c1)OCO2)c1cccc(F)c1	-4	12	90*	-12
CN(c1ccccc1C(=O)Nc1ccc(S(=O)(=O)N2CCCCC2)cc1)S(C)(=O)=O	25	99*	94*	-99
Cn1c(=O)cc(SCC(=O)NCC2CCCO2)c2ccc(Cl)cc21 (stereo not drawn)	50*[fluorescence artefact?]	6	-5	-6
CSCCOC(=O)C1=C(C)Nc2ccc(C)cc2S1	-5	58*	-7	-58
CCCn1c(=O)c(C(=O)NCc2cccnc2)c(O)c2ccccc21	-2	-6	-18	6
Cc1ccc(C)c(NC(=O)CSc2nnc(-c3ccccc3)n2N)c1	-7	-16	-55	16
C[C@@]12CC[C@H]3c4ccc(O)cc4CC[C@@H]3[C@H]1CC[C@H]2OC(=O)CCc1ccccc1	13	.	.	.
SMILES	Smad3 inh	NFkB transloc inh	IL1B cytotox	IL1B NFkB pot
C=CCC(NCc1ccco1)c1ccc(OC)cc1OC (stereo not drawn)	-7	58*	-2	-58
O=c1c2[nH]c3ccccc3c2ncn1Cc1cccnc1	-19	-50	1	50*
Cc1ccc(NC(=O)c2ccc(CNc3c(N4CCOCC4)c(=O)c3=O)cc2)cc1	.	8	-2	-8
CCCCNC(=S)Nc1ccccc1F	.	6	90*	-6
O=C(NCCCN1CCCCCC1)C1CC(=O)N(CCc2ccccc2)C1 (stereo not drawn)	60*	-28	-12	28
O=C(N/N=C/C(Br)=C/c1ccccc1)c1n[nH]c2c1CCC2	9	40*	16	-41
CCOC(=O)c1c(-c2ccccc2)nc2ccc(Cl)cn12	.	-12	-15	11
O=C(Cn1nnc2c(cnn2-c2ccc(F)cc2)c1=O)c1ccccc1F	-2	-1	92*	1
Cc1cccc(NC(=O)CSc2nc3ccccc3c3nc(CCc4c(C)n[nH]c4C)nn23)c1	10	-10	-22	10
O=C(NC1CC1)c1c[nH]c2ccc(S(=O)(=O)Nc3cccc(C(F)(F)F)c3)cc2c1=O	-2	-2	91*	2
O=C(CN1CCCCC1)N1CCCc2ccccc21	.	-13	10	13
C=CCNc1nc(N)c(C(=O)c2ccc3c(c2)OCO3)s1	9	-19	-27	19
